Among the data in PubChem BioAssay are outcome and AC50 values, retold here.

Results filed as inconclusive are left out. The source made the active and inactive calls. The limit is not given here; nearly all actives have AC50 up to about 26 µM.

This assay is described as follows: viability loss in pontine glioma line – cell-based, SU-DIPG-XVII, MIPE5.0, CellTiter-Glo, qHTS, dose response (AID 1347060).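 As to AC50: cells exposed to compound for 48 hours before viability readout.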 The settings on record: CellTiter-Glo ATP luminescence.
Turning to `COc1cc(-c2cn(C)c(=O)c3cnccc23)c(OC)cc1CN(C)C`, the compound was called inactive.
On the same count and under the same terms, next, `CC(C)C[C@@H]1NC(=O)[C@@H](C(C)C)NC(=O)[C@@H]2CCCN2C(=O)[C@@H](CC(=O)O)NC(=O)[C@@H](Cc2c[nH]c3ccccc23)NC1=O`: “inactive”; `O=C([O-])C[O-].[Pt+2]`: “inactive”.
As for `Cc1cc(Nc2cc(N)ncn2)c(=O)n2c1C(=O)NC21CCCCC1`, the compound was classed as inactive.
The same measure, in the same setting: for `COc1cc2c(NC3CCN(C)CC3)nc(N3CCCN(C)CC3)nc2cc1OCCCN(C)C` the value was “inactive”.
Turning to `CCc1ccc2nc(Nc3cc(Cc4ccccc4)nc(NC4CCC(O)CC4)n3)sc2c1` (centres undefined), the AC50 was 26.3 µM (active).
Still for that read-out and setting: next, `C[C@H]1CNC(=O)c2cnn3ccc(nc23)N[C@H](C)c2cc(F)ccc2O1`: 1.05 µM (active).
As to `O=C1OC2(CCC(C(=O)Nc3ccn(-c4ccccc4F)n3)CC2)c2cnccc21` (centres undefined), the outcome was inactive.
As for `O=C(Nc1ccc2c(c1)CCN(Cc1ncn[nH]1)C2)c1ccccc1-c1ccc(C(F)(F)F)cc1`, the compound was classed as inactive.
For the compound `Cn1nccc1Nc1nccc(-c2cc3c(s2)C(C)(C)N(CCN2CCOCC2)C3=O)n1`, the AC50 is 5.25 µM (active).
Consider `CCCCCCCCCCCCCCCCOCCCOP(=O)(O)COC(CO)Cn1ccc(N)nc1=O` (centres undefined), for which the call was inactive.
Take `CNc1nc(C)nc(N[C@H]2CCC[C@@H](C(=O)NCc3ccc(C#N)cc3C(F)(F)F)C2)n1`: the compound was called inactive.
As to `CCOc1cc(C(=O)N2CCC(N3CCN(C)CC3)CC2)ccc1Nc1ncc2c(n1)N(C1CCCC1)c1ccccc1C(=O)N2C`, the AC50 is 23.5 µM (active).
Consider `COCCNc1cc(NC(=O)N2CCCc3cc(CN4CCN(C)CC4=O)c(C=O)nc32)ncc1C#N`, for which the outcome was inactive.

In general, AC50 refers to the concentration giving half of the maximal activity seen.
